The source of these data is PubChem BioAssay AID1259349 (Broad Institute, 2017).

Several values for one entry are separate records, joined by “and”; a condition that tells them apart may be missing. Identical values can stand only once. Out of some 17,000 compounds screened, about 1,100 (6.5%) were called active.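 How the source made its calls: active means z-score of -3 or lower, meaning strong loss of probe binding signal; inactive means the rest.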 Many of the other results were omitted from the sample, so actives are more common in it than they were. A structure can be active in one record and inactive in another.

Chain of Insulin-degrading enzyme (Homo sapiens) (P14735 42-1019 limits assumed): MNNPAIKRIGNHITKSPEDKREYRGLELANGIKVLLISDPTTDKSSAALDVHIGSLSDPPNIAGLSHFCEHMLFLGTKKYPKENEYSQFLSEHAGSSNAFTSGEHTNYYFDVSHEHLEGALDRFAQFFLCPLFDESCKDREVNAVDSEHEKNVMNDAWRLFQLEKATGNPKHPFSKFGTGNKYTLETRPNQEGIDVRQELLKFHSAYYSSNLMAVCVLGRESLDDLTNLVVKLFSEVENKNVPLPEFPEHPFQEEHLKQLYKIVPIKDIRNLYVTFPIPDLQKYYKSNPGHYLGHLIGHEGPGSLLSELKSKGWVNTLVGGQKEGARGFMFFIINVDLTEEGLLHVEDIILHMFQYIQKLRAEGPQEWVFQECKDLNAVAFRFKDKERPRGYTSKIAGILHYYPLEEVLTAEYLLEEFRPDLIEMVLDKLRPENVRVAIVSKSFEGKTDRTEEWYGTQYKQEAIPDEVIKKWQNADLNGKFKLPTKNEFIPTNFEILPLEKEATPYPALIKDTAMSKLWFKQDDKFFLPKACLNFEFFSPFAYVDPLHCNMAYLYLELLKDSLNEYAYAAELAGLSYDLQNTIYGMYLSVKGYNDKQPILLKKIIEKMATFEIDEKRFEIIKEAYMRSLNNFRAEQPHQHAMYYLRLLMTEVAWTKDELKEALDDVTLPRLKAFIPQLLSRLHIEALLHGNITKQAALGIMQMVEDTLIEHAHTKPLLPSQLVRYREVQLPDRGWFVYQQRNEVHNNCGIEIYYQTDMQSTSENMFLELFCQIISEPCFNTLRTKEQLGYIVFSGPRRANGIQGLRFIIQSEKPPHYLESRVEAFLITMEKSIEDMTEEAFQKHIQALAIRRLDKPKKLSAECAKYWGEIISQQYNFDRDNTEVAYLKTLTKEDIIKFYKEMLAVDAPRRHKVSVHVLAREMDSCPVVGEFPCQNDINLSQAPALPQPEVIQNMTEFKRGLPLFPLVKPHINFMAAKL

The assay addresses Insulin-degrading enzyme (Homo sapiens) (UniProt P14735). Put plainly: exo-site inhibitors of human IDE, primary screen, biochemical, fluorescence anisotropy, probe displacement (AID 1259349).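 Further: His-tagged human IDE residues 42-1019 made in E. coli with 30 nM FL-6b probe.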 The conditions noted are these: purified IDE, FL-6b probe fluorescence polarization; at 20 µM; stronger effect = lower value.
As for `CO[C@H]1CN(C)C(=O)c2cc(NC(=O)NC(C)C)ccc2OC[C@H](C)N(C(=O)CN(C)C)C[C@H]1C`, the z-score is -0.369 (inactive).

For `CN(C)C(=O)c1cccc(-c2ccc([C@H]3[C@H](CO)N4C(=O)CN(C(=O)Cc5ccccc5)C[C@@H]34)cc2)c1`, the z-score is 3.83 (inactive).

As for `O=C(Nc1ccc(F)cc1)N1CCCCN2[C@H](CO)[C@H](c3ccc(C#Cc4ccccc4)cc3)[C@H]2C1`, the z-score is -0.00774 (inactive).

Take `CCCNC(=O)N1[C@@H]2CNC[C@H]1C2c1ccc(-c2cccc(C)c2)cc1` (stereo partly drawn): the z-score is 0.449 (inactive) and -6.06 (active).

For `COc1ccc(CN2CCCCN3[C@H](C2)[C@H](c2ccc(-c4ccc(OC)cc4)cc2)[C@@H]3CO)cc1`, the z-score is 3.61 (inactive).

As to `COCCN(C[C@H]1[C@H](c2ccccc2)[C@@H](CO)N1C(C)=O)C(=O)c1cccnc1`, the z-score is -0.97 (inactive).

Turning to `O=C1CNC[C@H]2[C@@H](c3ccc(C4=CCCC4)cc3)[C@@H](CO)N12`, the z-score was 1.84 (inactive).

Consider `O=C(Nc1cccc(F)c1)N1CC(=O)N2[C@H](C1)[C@H](c1ccc(-c3ccccc3F)cc1)[C@@H]2CO`, for which the z-score was 0.741 (inactive).

In the case of `COc1ccc(-c2ccc([C@@H]3[C@@H](CO)N4CCCCN(C(=O)NC(C)C)C[C@H]34)cc2)cc1`, the z-score was -4.12 (active).

Regarding `Cc1ccccc1-c1ccc([C@H]2[C@H](CO)N3C(=O)CN(C(=O)c4cccnc4)C[C@@H]23)cc1`, the z-score is -12.4 (active).

In the case of `C[C@@H]1CN([C@H](C)CO)C(=O)CCCn2cc(nn2)CO[C@@H]1CN(C)C(=O)Nc1ccc2c(c1)OCO2`, the z-score is -0.664 (inactive).

On to `CN(C)CC#Cc1ccc([C@H]2[C@H]3CN(S(=O)(=O)c4ccccc4F)CCCCN3[C@H]2CO)cc1`, for which the z-score is 1.11 (inactive).

Consider `O=C(c1ccncc1)N1CCCCN2[C@H](CO)[C@@H](c3ccc(C#Cc4ccccn4)cc3)[C@H]2C1`, for which the z-score is -2.35 (inactive).

`C/C=C/c1ccc([C@@H]2[C@@H](CO)N3C(=O)CN(C(=O)Nc4cccc(OC)c4)C[C@@H]23)cc1`: the z-score was 0.379 (inactive).

For `COCC(=O)N1CC(=O)N2[C@@H](CO)[C@@H](c3ccc(C#CC(C)C)cc3)[C@@H]2C1`, the z-score is 1.03 (inactive).

As to `C[C@@H]1CN([C@H](C)CO)C(=O)c2cc(NC(=O)NC3CCCCC3)ccc2O[C@@H]1CN(C)S(C)(=O)=O`, the z-score was 0.86 (inactive).

On to `CCCNC(=O)N1[C@H](CO)[C@@H](c2ccc(-c3ccc(C(=O)N(C)C)cc3)cc2)[C@@H]1C#N`, for which the z-score was -1.53 (inactive).

Regarding `N#C[C@@H]1[C@@H](c2ccc(C3=CCCCC3)cc2)[C@@H](CO)N1C(=O)c1cccc(F)c1`, the z-score was 2.45 (inactive).

`O=C(c1cccnc1)N1CC(=O)N2[C@H](CO)[C@@H](c3ccc(-c4ccc(F)cc4)cc3)[C@@H]2C1`: the z-score was -1.03 (inactive).

`COCC(=O)N1[C@H](CO)[C@@H](c2ccc(C#Cc3ccccc3F)cc2)[C@@H]1C#N`: the z-score is -3.16 (active).

For the molecule `N#C[C@@H]1[C@@H](c2ccccc2)[C@@H](CO)N1C(=O)Cc1ccccc1`, the z-score is 0.975 (inactive).

For the molecule `COCC(=O)N1CC(=O)N2[C@H](CO)[C@@H](c3ccc(-c4ccccc4F)cc3)[C@H]2C1`, the z-score was -0.201 (inactive).

As for `COc1cccc(-c2ccc([C@@H]3[C@@H](CO)N(C(=O)c4ccccn4)[C@H]3C#N)cc2)c1`, the z-score was -6.41 (active).

Take `N#C[C@@H]1[C@H](c2ccc(C#Cc3ccccc3F)cc2)[C@H](CO)N1C(=O)C1CCCCC1`: the z-score is -0.57 (inactive).

Consider `COc1ccc(C#Cc2ccc([C@H]3[C@@H](CO)N4CCCCN(C(=O)Nc5ccccc5)C[C@H]34)cc2)cc1`, for which the z-score was 4.38 (inactive).

With `O=C(CN1CCOCC1)N1CCCCN2[C@@H](CO)[C@H](c3ccc(/C=C/c4ccccc4)cc3)[C@@H]2C1`, the z-score was -4.3 (active).

Regarding `CCCNC(=O)N1CC(=O)N2[C@H](CO)[C@@H](c3ccc(-c4ccc(F)cc4)cc3)[C@H]2C1`, the z-score is -0.254 (inactive).

On to `Cc1ccc(-c2ccc([C@H]3[C@H](CO)N4C(=O)CN(S(=O)(=O)c5cccc(F)c5)C[C@@H]34)cc2)cc1`, for which the z-score was 1.91 (inactive).

As to `CCC(=O)N1[C@@H](CO)[C@H](c2ccc(-c3cccc(F)c3)cc2)[C@@H]1CNC(C)=O`, the z-score was 2.2 (inactive).

For the molecule `N#C[C@H]1[C@@H](c2ccccc2C2=CCCCC2)[C@H](CO)N1C(=O)c1ccccn1`, the z-score was 0.206 (inactive).

As for `O=C1NCCCOCc2cn(nn2)CC[C@@H]1Cc1ccc(-c2ccccc2)cc1`, the z-score was -0.0302 (inactive).

`CC(C)C#Cc1ccc([C@H]2[C@H](CO)N3CCCCN(C(=O)c4ccc(F)cc4)C[C@@H]23)cc1`: the z-score was 1.11 (inactive).

Take `C[C@H](NC(=O)C[C@H]1CC[C@H]2[C@@H](COC[C@H](O)CN2C(=O)Nc2cccc(Cl)c2)O1)c1ccccc1`: the z-score is 1.23 (inactive).

For `O=C1CN(S(=O)(=O)Cc2ccccc2)C[C@@H]2[C@@H](c3ccc(C#Cc4ccccc4)cc3)[C@@H](CO)N12`, the z-score is -0.431 (inactive).

Consider `COc1ccc(-c2ccc([C@@H]3[C@@H](C#N)N(C(=O)C4CCC4)[C@@H]3CO)cc2)cc1`, for which the z-score was 4.33 (inactive).

Regarding `O=C(c1ccc(F)cc1)N1CCCCN2[C@H](C1)[C@@H](c1ccc(C#CC3(O)CCCC3)cc1)[C@@H]2CO`, the z-score was -3.65 (active).

`CCCC#Cc1ccc([C@@H]2[C@@H](CO)N3C(=O)CN(C(=O)c4ccncc4)C[C@@H]23)cc1`: the z-score is 1.2 (inactive).

`N#Cc1cccc(-c2ccc(C3[C@@H]4CNC[C@H]3N4)cc2)c1` (stereo partly drawn): the z-score was -0.64 (inactive).

Consider `O=C(C1CCCCC1)N1CC(=O)N2[C@H](CO)[C@@H](c3ccc(C#Cc4cccc(F)c4)cc3)[C@@H]2C1`, for which the z-score is 1.96 (inactive).

With `Cc1ccccc1-c1ccc([C@H]2[C@@H](CO)N3C(=O)CN(C(=O)c4cccnc4)C[C@@H]23)cc1`, the z-score was -8.42 (active).

`OC[C@H]1[C@@H](c2ccc(C#Cc3ccccc3F)cc2)[C@H]2CN(CC3CCOCC3)CCCCN21`: the z-score was 0.86 (inactive).

As to `Cc1noc(C)c1S(=O)(=O)Nc1ccc2c(c1)C(=O)N([C@@H](C)CO)C[C@@H](C)[C@H](CN(C)C(=O)Nc1cccc3ccccc13)OCCCC[C@H](C)O2`, the z-score is 0.278 (inactive).

Consider `COc1ccccc1-c1ccc([C@@H]2[C@@H](CO)N3CCCCN(C(=O)c4ccncc4)C[C@@H]23)cc1`, for which the z-score is -4.74 (active).

Take `CCCC#Cc1ccc([C@H]2[C@H]3CN(C(=O)Nc4ccc(F)cc4)CC(=O)N3[C@H]2CO)cc1`: the z-score is 3.77 (inactive).

Take `O=C(CC1CC1)N1CC(=O)N2[C@H](CO)[C@H](c3ccc(C#Cc4ccc(F)cc4)cc3)[C@@H]2C1`: the z-score is 3.38 (inactive).

For `CCCNC(=O)N1CC(=O)N2[C@@H](CO)[C@H](c3ccc(-c4ccc(C)cc4)cc3)[C@@H]2C1`, the z-score is -1.44 (inactive).

For the molecule `CCCC#Cc1ccc([C@H]2[C@H](CO)N3CCCCN(S(=O)(=O)CC)C[C@@H]23)cc1`, the z-score was 3.45 (inactive).

Regarding `CN(C)C(=O)c1cccc(-c2ccc([C@H]3[C@H](CO)N4C(=O)CN(C(=O)C5CCCCC5)C[C@@H]34)cc2)c1`, the z-score is 1.54 (inactive).

With `COc1ccccc1C#Cc1ccc([C@@H]2[C@@H](CO)N(C(=O)C3CC3)[C@H]2C#N)cc1`, the z-score was -8.33 (active).

As for `CC(=O)NC[C@H]1[C@H](c2ccccc2)[C@@H](CO)N1C(=O)Cc1cccnc1`, the z-score is 5.37 (inactive).

As to `CCCNC(=O)N1CC2(CN(C(=O)c3cnccn3)C2)c2c([nH]c3cc(OC)ccc23)[C@@H]1CO`, the z-score was -1.28 (inactive).

Take `CN(C)C(=O)c1cccc(-c2ccc([C@H]3[C@H]4CN(C(=O)Cc5ccccc5)CC(=O)N4[C@H]3CO)cc2)c1`: the z-score is 1.91 (inactive).

Regarding `O=C(C1CCCCC1)N1CC(=O)N2[C@H](CO)[C@@H](c3ccc(-c4ccccc4F)cc3)[C@@H]2C1`, the z-score was -3.81 (active).

Consider `O=C(c1cccnc1)N1CC(=O)N2[C@H](C1)[C@H](c1ccc(-c3ccccc3F)cc1)[C@@H]2CO`, for which the z-score is -1.28 (inactive).

Consider `COCC#Cc1ccc([C@@H]2[C@@H](CO)N3C(=O)CN(C(=O)C4CCOCC4)C[C@@H]23)cc1`, for which the z-score was 0.89 (inactive).

For the molecule `COc1ccc(NC(=O)N2CC(=O)N3[C@H](CO)[C@@H](c4ccc(C#CCC5CCCC5)cc4)[C@H]3C2)cc1`, the z-score is 2.81 (inactive).

Take `COc1cccc(NC(=O)N2[C@@H]3CNC[C@H]2C3c2ccc(-c3ccncc3)cc2)c1` (stereo partly drawn): the z-score is 0.421 (inactive) and 0.471 (inactive).

Turning to `COc1cccc(C#Cc2ccc([C@H]3[C@@H](CO)N(C(=O)c4ccccn4)[C@H]3C#N)cc2)c1`, the z-score was 0.995 (inactive).

Take `COCC(=O)N1CC(=O)N2[C@H](C1)[C@@H](c1ccc(C#Cc3cccc(OC)c3)cc1)[C@@H]2CO`: the z-score was -5.09 (active).

As to `C[C@@H]1CCCCO[C@H](CN(C)S(=O)(=O)c2cn(C)cn2)[C@H](C)CN([C@H](C)CO)C(=O)c2cc(N(C)C)ccc2O1`, the z-score is -0.253 (inactive).

As for `CCCN1C[C@@H](C)[C@@H](OC)CN(C)C(=O)c2cc(NC(=O)C3CCC3)ccc2OC[C@H]1C`, the z-score is -0.201 (inactive).

In the case of `O=C(C1CCC1)N1CC(=O)N2[C@@H](CO)[C@@H](c3ccc(C#Cc4cccc(F)c4)cc3)[C@@H]2C1`, the z-score is -4.35 (active).

With `C[C@H]1CN([C@@H](C)CO)C(=O)CCCn2nncc2CO[C@H]1CN(C)S(=O)(=O)c1ccccc1C#N`, the z-score was -0.585 (inactive).

Consider `O=S(=O)(c1ccccc1)N1CCCCN2[C@H](C1)[C@H](c1ccc(-c3ccccc3)cc1)[C@@H]2CO`, for which the z-score is 2.36 (inactive).

`CC(=O)NC[C@H]1[C@@H](c2ccc(C#CC(C)C)cc2)[C@@H](CO)N1Cc1ccccn1`: the z-score was -1.78 (inactive).

In the case of `N#C[C@H]1[C@@H](c2ccccc2-c2ccccc2F)[C@@H](CO)N1C(=O)C1CCC1`, the z-score is -0.535 (inactive).

Take `O=C(c1ccccc1F)N1CC(=O)N2[C@H](CO)[C@@H](c3ccc(-c4cccnc4)cc3)[C@H]2C1`: the z-score was -0.211 (inactive).

As for `Cn1cnc(S(=O)(=O)N2CCCCN3[C@@H](CO)[C@@H](c4ccc(C#CC5CCCC5)cc4)[C@@H]3C2)c1`, the z-score was 1.81 (inactive).
